Assay outcomes (PubChem BioAssay)
HT1080 IDH1KD tx – toxicity to HT-1080 IDH1 knockdown cells (counter line); 2% of 360,000 active; Potency, µM (highest dose often 46.1 µM), hits mostly cytotoxic; HT-1080 IDH1 knockdown viability, ATP luminescence, 48 h
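HT-1080-IDH1KD cells (IDH1 knocked down), 750/well in RPMI with 5% FBS, treated with compound 48 h at 37 degrees C. Viability by CellTiter-Glo luminescence, normalised to DMSO and no-cell wells; concentration-response curves classed.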
DT40 TDP1 no CPT – qHTS for Inhibitors of human tyrosyl-DNA phosphodiesterase 1 (TDP1): qHTS in cells in absence of CPT; 15% of 420,000 active; Potency, µM (doses to about 46.2 µM), actives largely listed as inhibitors; DT40 Tdp1-/- hTDP1 cells, no CPT, ATP luminescence, 48 h; AID 686978, 2013; further: nearly all actives have a fitted effect of over 55% in size
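Stably hTDP1-transfected Tdp1-null chicken DT40 cells were treated with library compounds minus camptothecin and grown for at least 48 hr at 37 °C, after which cellular ATP was quantified by luminescence.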
TDP1 cell CPT – DT40-hTDP1 cell growth loss with CPT | Potency, µM (highest dose often 46.2 µM), actives largely listed as inhibitors | chicken DT40 Tdp1-/-;hTDP1 cells + 20 nM CPT, ATP luminescence, 48 h | AID 686979 | 12% of 420,000 active; further: nearly all actives have a fitted effect of over 55% in size
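Chicken DT40 Tdp1-/- cells complemented with human TDP1, 400 cells/well, exposed to compounds plus 20 nM camptothecin for at least 48 h at 37 C; viability read as ATP content by CellTiter-Glo luminescence.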
HT1080NT lethal – kills 2HG-producing HT-1080-NT fibrosarcoma cells; HT-1080-NT fibrosarcoma viability, CellTiter-Glo ATP luminescence, 48 h; Potency, µM (doses to about 46.1 µM), hits mostly cytotoxic; AID 686970; 1.6% of 360,000 active;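 further: NT is the 2HG producing partner of a matched IDH1 knockdown line; nearly all actives have a fitted effect of over 55% in size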
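Viability of the 2HG-overproducing fibrosarcoma line after 48 hours of compound exposure at 37 degrees C was determined by luminescence with CellTiter-Glo, and concentration-effect curves were then fitted and categorized.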
IL-1B inflam inh – blocks inflammasome-driven IL-1 beta release. 4.7% of 360,000 active. THP-1 LPS/ATP IL-1B secretion, AlphaLISA, 16 h; stronger effect = lower value. activity change, % at 57.5 µM; in the data active means activity change below about -50%; inconclusive means mostly about -30% to -49%
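Secreted IL-1B measured by AlphaLISA bead assay after 16 h compound exposure of THP-1 cells; compounds (final up to 57.5 uM) added 1 h before LPS (250 ng/mL) and ATP (1.25 mM) stimulation; lower signal means less secretion.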
A number is an active result; . = inactive; ? = inconclusive; / = no result shown; [ ] = remark or other dose. An excerpt weighted towards active compounds, which were near 19% of everything screened. Unless noted, the call rests on the fitted dose curve; in most records, active means well fitted curve in the direction sought with a large enough effect; inconclusive means small, poorly fitted or top-dose-only effect, or another doubt; inactive means no such curve, though single readings can be large; an effect the other way counts as inactive or inconclusive.

SMILES | HT1080 IDH1KD tx | DT40 TDP1 no CPT | TDP1 cell CPT | HT1080NT lethal | IL-1B inflam inh
CCc1ccccc1NC(=O)CC1SCCNC1=O (centres undefined) | . | . | . | . | .
C[C@@H](NC(=O)[C@@H]1CCCN1C(=O)[C@@H]1CCCN1)c1ccccc1 | . | . | . | . | .
CCOc1ccc(N(Cc2cc3cc(C)ccc3[nH]c2=O)C(=O)c2cccc(Cl)c2)cc1 | / | ? | 9.2µM | / | /
COc1cccc(/C=C/C(=O)OCC(=O)c2ccc(C)c(C)c2)c1OC | . | 26µM | . | . | .
Cc1ccc(-c2noc(C3CCCN(C(=O)c4cccc(F)c4)C3)n2)cc1 (centres undefined) | . | 29.1µM | ? | . | .
COc1cc(C2C(C#N)=C(C)NC3=C2C(=O)c2ccccc23)cc(OC)c1OC (centres undefined) | 0.79µM | 0.58µM | 1µM | 0.89µM | .
CC(C)Cc1nc2sc3c(c2c(=O)n1N)CC(C)(C)OC3 | . | 10µM | 18µM | . | .
Cc1cc(N(C)C)nc(Nc2ccccc2)n1 | . | ? | . | . | -79
COc1ccc(CNC(=O)c2ccc3nc(CCc4ccccc4)oc3c2)cc1 | / | . | ? | / | /
N#CC1=C(N)Oc2n[nH]c(-c3cccs3)c2C1c1cccs1 (centres undefined) | . | . | ? | . | -90.6
CCCC(C)NS(=O)(=O)c1ccc(OC)c(C)c1 (centres undefined) | . | . | ? | ? | .
COc1ccc2[nH]c(=O)c(CN(C(=O)c3cccnc3)c3ccc(C)cc3)cc2c1 | . | ? | ? | . | .
COC(=O)c1cc2sccc2n1Cc1ccc(F)cc1Cl | / | . | . | / | /
Cc1ccnn1CCC(=O)N1CCCC(Nc2ccc(C(C)C)cc2)C1 (centres undefined) | . | 16.4µM | 20.6µM | . | .
Cc1ccc(C)c(CNC(=O)c2cnc3sc(N4CCCC4)nn3c2=O)c1 | / | 18µM | 16µM | / | /
O=[N+]([O-])c1nccn1CCCCCCN1CCOCC1 | . | . | . | . | .
CCCS(=O)(=O)NCc1c(C)ncc2c1CCN(C(=O)/C=C/c1ccc(F)cc1F)C2 | / | . | .[9.04 µM] | / | /
COc1ccccc1N(Cc1ccccc1)S(=O)(=O)c1cccc(C(=O)Nc2ncccc2C)c1 | . | ? | ? | . | .
O=C(NCCc1ccccc1)C(=O)Nc1nccs1 | . | . | . | ? | .
Cc1ccc(NC(=O)c2ncn(CCCNCC3CCCCC3)n2)cc1C | ? | 20.6µM | ? | ? | ?
COc1ccc2c(c1)OC[C@H]1[C@H]2N2C(=O)c3cc(F)ccc3NC(=O)[C@@]2(C)[C@H]1c1ccccc1 | ? | 18µM | ? | ? | -62
COc1ccc(NS(=O)(=O)c2ccc(-c3coc(C)n3)cc2)cc1 | . | . | ? | ? | .
CCn1c(N2CCN(Cc3ccc([N+](=O)[O-])cc3)CC2)nc2ccccc21 | . | 21µM | ? | . | .
O=C(N/N=C/c1cc2ccccc2nc1Cl)c1ccncc1 | . | 4.61µM | 2.59µM | . | .
CCc1ccc(OCc2nnc(SCCN3CCOCC3)n2C)cc1 | . | ? | . | . | .
SMILES | HT1080 IDH1KD tx | DT40 TDP1 no CPT | TDP1 cell CPT | HT1080NT lethal | IL-1B inflam inh
CCOC(=O)c1c(NC(=O)C2C3C=CC(C3)C2C(=O)O)sc2c1CCCC2 (centres undefined) | . | ? | ? | . | .
CC1(Oc2ccccc2)CCN(Cc2csc3ccccc23)C1 (centres undefined) | . | ? | ? | . | .
CCc1ccc(NC(=O)c2nnn(Cc3cccc(C(F)(F)F)c3)c2N)cc1 | / | . | . | / | /
CN(C)c1ccnc2sc(C(=O)NCc3ccccc3)c(N)c12 | .[9.24 µM] | ? | 16µM | ? | /
Cc1c(Cl)cccc1NC(=O)c1ccc(OCC(=O)NCc2ccccc2)cc1 | . | ? | ? | . | .
CCN(CC)S(=O)(=O)c1ccc(O)c(C(=O)OCC(=O)N2c3ccccc3CC2C)c1 (centres undefined) | . | . | . | . | .
Clc1ccc(OCCn2ccnc2)c(Cl)c1 | . | . | . | .[9.24 µM] | .
Cc1noc(C)c1CSc1nnc(-c2ccccc2F)n1CCc1ccccc1 | . | ? | 18µM | . | .
C=CCOC(=O)C1=C(C)NC(=O)NC1c1ccc(OC(=O)c2ccco2)c(OC)c1 (centres undefined) | . | . | . | . | .
O=C(N/N=C/c1ccc([N+](=O)[O-])o1)c1ccncc1 | 18µM | 9.2µM | 9.2µM | ? | .
CC1CCc2nc(-c3cc4c(ccc5ccccc54)oc3=O)sc2C1 (centres undefined) | / | . | . | / | /
O=C(O)c1ccc(OS(=O)(=O)c2ccc(Cl)s2)c(Cl)c1 | . | . | . | . | .
CC(C)C(=O)N[C@@H]1c2ccccc2CC[C@@H]1O | . | . | . | . | .
Cn1c2ccccc2c(=O)c2ccc(-c3ccc4c(c3)OCO4)cc21 | . | 13µM | ? | . | .
Cc1cc(Cl)c(OCCCN2CCCCC2)c(Br)c1 | . | ? | . | . | -79
COc1ccc(CN2CCc3ccccc3C2)c(OC)c1OC | . | . | ? | . | .
COc1ccc(OC)c(CCNC(=O)c2cnn(-c3ccccc3Cl)c2C2CCN(C(=O)OC(C)(C)C)CC2)c1 | / | 13µM | 18µM | / | /
Cc1ccc(CN2[C@@H](CC(C)C)COCCS2(=O)=O)cc1 | . | . | . | . | .
Cc1cc(C)c(CN2CCN(Cc3ccc(C)o3)C(CCO)C2)c(-n2cccn2)c1 (centres undefined) | ? | 23.1µM | ? | ? | .
COc1ccc(C)cc1S(=O)(=O)NCC(c1ccco1)N1CCc2ccccc2C1 (centres undefined) | . | ? | 29µM | . | .
Cc1ccc([C@H]2C[C@@H](O)[C@H](n3cc(COC(=O)c4ccccc4)nn3)CN2C(=O)c2cccs2)cc1 | . | 26µM | ? | . | .
